In PubChem BioAssay (EPA / NIEHS):
“And” between values parts separate entries of the source, which are not always exact repeats. Equal values may be shown once. Results filed as inconclusive are left out. Some compounds were tested as several samples or in several runs, with calls that do not always agree. The source made the active and inactive calls. The calls were made as follows: active = hit-call score of the fitted dose curve at least 0.9, where 1 is the maximum; inconclusive = response in the unintended direction; inactive = score below 0.9.

Assay: TOX21_p53_BLA_p3_viability: Viability Assessment in the Tox21 HCT-116 p53 Agonism Beta-lactamase Assay, Phase 3 (AID 2283593);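 also: cells exposed to compound for 16 h before reading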
How it was run: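 HCT-116 cells (4000/well) rested 5 h at 37C, then got DMSO compounds by pin tool (217-fold dilution) for 16 h at 37C, 5% CO2. After the bla read, CellTiter-Glo was added and luminescence read at 30 min, room temperature.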
For `CC(C)(c1ccc(OCC2CO2)cc1)c1ccc(OCC2CO2)cc1` (centres undefined), the AC50 was 64.5 µM (active) and the outcome was “inactive”.
In the case of `COP(=S)(OC)Oc1ccc(S(=O)(=O)N(C)C)cc1`, the outcome is reported as “inactive”.
For `C=CC#N`, the outcome was “inactive”.
In the case of `O=C1C(Cl)=C(Cl)C(=O)c2ccccc21`, the AC50 is reported as 30.9 µM (active) and 46.2 µM (active).
In the case of `C(=NC1CCCCC1)=NC1CCCCC1`, the AC50 is reported as 17.7 µM (active) and 30.7 µM (active).
For `C[C@H]1CCCC(=O)CCC/C=C/c2cc(O)cc(O)c2C(=O)O1`, the outcome was “inactive”.
With `O=C/C=C/c1ccccc1` the outcome was “inactive”.
In the case of `CCNc1nc(NC(C)(C)C)nc(SC)n1`, the outcome is reported as “inactive”.
With `COP(=O)(OC)OC` the outcome was “inactive”.
For `CC(C)C1CCC(Cc2ccc(Cl)cc2)C1(O)Cn1cncn1` (centres undefined), the AC50 was 45.7 µM (active).
For `CCCCCCCCSC(=O)Oc1cc(Cl)nnc1-c1ccccc1`, the AC50 was 59.1 µM (active).
For `CC(C)c1cccc(C(C)C)c1O`, the outcome was “inactive”.
In the case of `Nc1ccc(-c2ccc(N)c(Cl)c2)cc1Cl`, the outcome is reported as “inactive”.
